According to PubChem BioAssay (EPA / NIEHS):
Inconclusive results are not listed. Calls of active or inactive are those of the source. The calls were made as follows: active = hit-call score of the fitted dose curve at least 0.9, where 1 is the maximum; inconclusive = response in the unintended direction; inactive = score below 0.9.

Columns and labels:
[1] = ATG_XTT_Cytotoxicity: Cytotoxicity Assessment in the Attagene TRANS-FACTORIAL HepG2 Assay (AID 2283584)
Method in brief: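 HepG2 cells transiently transfected with GAL4-UAS multiple reporter units, dosed 24 h; cytotoxicity read by XTT as loss of signal versus DMSO baseline.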

[2] = target: Cellular tumor antigen p53 (Homo sapiens) (UniProt P04637); assay: TOX21_p53_BLA_p3_ratio: Tox21 HCT-116 p53 Agonism Beta-lactamase Assay, Ratio, Phase 3 (AID 2283596)
Method in brief: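 Cells were seeded at 4000/well, rested 5 h at 37C, then dosed with DMSO compound solutions (217-fold dilution) for 16 h. CCF4-AM substrate was loaded for 2 h at room temperature, and the 460/530 nm emission ratio was fitted for gain of signal versus DMSO.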

[3] = target: Cellular tumor antigen p53 (Homo sapiens) (UniProt P04637); assay: TOX21_p53_BLA_p4_ratio: Tox21 HCT-116 p53 Agonism Beta-lactamase Assay, Ratio, Phase 4 (AID 2283601)
Method in brief: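 Signal is the blue/green (460nm/530nm) ratio of cleaved versus uncleaved CCF4-AM substrate, read after 2 h substrate loading. Cells were HCT116 carrying the p53-responsive beta-lactamase reporter, dosed 16 h at 37C, 5% CO2; CellTiter-Glo measured in parallel.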

[4] = TOX21_p53_BLA_p5_viability: Viability Assessment in the Tox21 HCT-116 p53 Agonism Beta-lactamase Assay, Phase 5 (AID 2283600)
Method in brief: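 Decreased CellTiter-Glo luminescence denotes lost viability. Exposure: 16 h at 37C, 5% CO2, with compounds from DMSO stocks diluted 217-fold in wells of 4000 cells.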

[5] = TOX21_p53_BLA_p4_viability: Viability Assessment in the Tox21 HCT-116 p53 Agonism Beta-lactamase Assay, Phase 4 (AID 2283597);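 also: hits lower the luminescence signal meaning cytotoxicity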
Method in brief: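 4000 HCT116 cells per well; 5 h attachment; compounds from DMSO, 217-fold dilution; 16 h at 37C. Then CCF4-AM, 2 h RT, followed by CellTiter-Glo, 30 min RT, luminescence. Decrease = cytotoxicity.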

[6] = target: Cellular tumor antigen p53 (Homo sapiens) (UniProt P04637); assay: TOX21_p53_BLA_p5_ratio: Tox21 HCT-116 p53 Agonism Beta-lactamase Assay, Ratio, Phase 5 (AID 2283599)
Method in brief: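 Beta-lactamase reporter ratio (blue 460 nm over green 530 nm, 405 nm excitation) after 2 h CCF4-AM loading, in HCT-116 cells exposed 16 h at 37 C to compounds pinned at 217-fold dilution. Increases relative to DMSO baseline scored.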

[7] = TOX21_p53_BLA_p2_viability: Viability Assessment in the Tox21 HCT-116 p53 Agonism Beta-lactamase Assay, Phase 2 (AID 2283591);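 also: actives lower the ATP signal meaning cytotoxicity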
Method in brief: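 Cytotoxicity readout: CellTiter-Glo ATP luminescence, 30 min at room temperature, after the beta-lactamase read. Cells were HCT116 exposed 16 h at 37C to compounds pin-transferred at 217-fold dilution from DMSO stocks.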

[8] = target: Cellular tumor antigen p53 (Homo sapiens) (UniProt P04637); assay: TOX21_p53_BLA_p2_ratio: Tox21 HCT-116 p53 Agonism Beta-lactamase Assay, Ratio, Phase 2 (AID 2283592)
Method in brief: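 First, HCT116 reporter cells settle for 5 h at 37C. Next, DMSO compound solutions are pinned in (217-fold dilution) and left 16 h. Finally, CCF4-AM substrate is loaded 2 h at room temperature and the 460/530 nm ratio read.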

[9] = TOX21_p53_BLA_p3_viability: Viability Assessment in the Tox21 HCT-116 p53 Agonism Beta-lactamase Assay, Phase 3 (AID 2283593);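 also: cells exposed to compound for 16 h before reading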
Method in brief: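 Cellular ATP was quantified by CellTiter-Glo luminescence, read after 30 min at room temperature. Beforehand, HCT116 cells (4000/well) received compound 5 h post-seeding, 217-fold diluted from DMSO, then incubated 16 h at 37C.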

Measured: outcome

Cellular tumor antigen p53 (Homo sapiens), sequence (P04637 whole entry, looked up): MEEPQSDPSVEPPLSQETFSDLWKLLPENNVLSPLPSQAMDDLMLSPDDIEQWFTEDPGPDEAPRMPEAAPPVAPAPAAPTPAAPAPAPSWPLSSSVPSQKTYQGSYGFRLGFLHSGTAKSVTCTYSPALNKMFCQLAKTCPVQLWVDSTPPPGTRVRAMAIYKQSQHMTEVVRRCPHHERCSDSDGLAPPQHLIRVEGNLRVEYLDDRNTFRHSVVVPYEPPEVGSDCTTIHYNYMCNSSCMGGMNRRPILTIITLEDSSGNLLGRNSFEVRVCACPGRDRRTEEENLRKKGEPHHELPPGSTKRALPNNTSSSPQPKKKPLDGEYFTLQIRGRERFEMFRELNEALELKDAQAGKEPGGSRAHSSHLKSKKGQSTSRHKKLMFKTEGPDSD

C=CC(C)(O)CCC=C(C)CCC=C(C)C (stereo not given)
inactive: [1] | [2]

C=C[Si](OCC)(OCC)OCC
inactive: [1] | [3]

C=CCOc1nc(OCC=C)nc(OCC=C)n1
inactive: [1] | [4] | [3]

O=S(=O)(O)c1cccc2c(S(=O)(=O)O)cccc12
inactive: [1] | [2] | [5] | [3]

CC(C=O)Cc1ccc(C(C)C)cc1 (stereo not given)
inactive: [1] | [6] | [4]

OC1OC[C@@H](O)[C@H](O)[C@H]1O (stereo not given in full)
inactive: [7] | [8] | [9] | [2] | [6] | [4]

CC1=CCC2C(C1)C2(C)C (stereo not given)
inactive: [1] | [8] | [2] | [4] | [3]

NC(=O)Nc1ccc(Cl)cc1
inactive: [1] | [2] | [3]

O=C1C(c2[nH]c3ccc(S(=O)(=O)O)cc3c2O)=Nc2ccc(S(=O)(=O)O)cc21
inactive: [7] | [8] | [9] | [2] | [5] | [4]

C=CC(=O)NCOCC(C)C
inactive: [1] | [9] | [5] | [4] | [3]

Nc1ccc(S(N)(=O)=O)cc1
inactive: [7] | [8] | [9] | [2] | [5] | [6] | [4] | [3]

Cc1ccc(Nc2ccc(O)c3c2C(=O)c2ccccc2C3=O)cc1
inactive: [7] | [8] | [9] | [2] | [5] | [6]

CC[C@]12CCCN3CCc4c(n(c5ccccc45)[C@@](O)(C(=O)OC)C1)[C@@H]32
inactive: [1] | [8] | [2] | [6] | [4] | [3]

CCO[Si](CCCS)(OCC)OCC
inactive: [1] | [6]

COc1ccc(OC)c(OC)c1
inactive: [1] | [9] | [2] | [6] | [4] | [3]

O=C(O)c1cn(-c2ccc(F)cc2)c2cc(N3CCNCC3)c(F)cc2c1=O
inactive: [1] | [9] | [2] | [6] | [3]

ClCCCl
inactive: [1] | [9] | [2] | [5] | [4] | [3]

O=C(O)c1cn(C2CC2)c2cc(N3CCNCC3)c(F)cc2c1=O
inactive: [1] | [5] | [4]

COc1ccc(O)cc1
inactive: [1] | [9] | [4] | [3]

C=C(C)[C@@H]1CCC2=CC(=O)C[C@@H](C)[C@]2(C)C1
inactive: [1] | [8] | [2] | [6] | [4] | [3]

Sc1nc(S)nc(S)n1
inactive: [1] | [2] | [6] | [3]

C=C(C)C(=O)OCCOC(=O)CC(C)=O
inactive: [1] | [8] | [2] | [6] | [4] | [3]

CCCCCC(CO)CCC (stereo not given)
inactive: [1] | [2] | [5] | [4] | [3]

CCCCCCCCCOC(C)=O
inactive: [1] | [2] | [5] | [6] | [4]

CCCC(=O)c1cc(O)c(O)cc1O
inactive: [7] | [8] | [9] | [2] | [6] | [4] | [3]

CC(=O)Nc1ccc(CC(=O)O)cc1
inactive: [7] | [8] | [9] | [2] | [5] | [6] | [4] | [3]

CC(CCO)CCc1ccccc1 (stereo not given)
inactive: [1] | [8] | [2] | [6] | [3]

Cc1ccc(S)cc1
inactive: [7] | [8] | [9] | [2] | [6] | [4]

Cc1ccc(C=O)s1
inactive: [1] | [8] | [5] | [6] | [4] | [3]

CCCCCCCCC=O
inactive: [1] | [2] | [5] | [4]

CCCCN
inactive: [1] | [9] | [2] | [5]

CC1(C)[C@H]2CC[C@]1(C)[C@H](O)C2
inactive: [7] | [8] | [9] | [2] | [5] | [6] | [4]

CC(=O)O[C@]1(C(C)=O)CC[C@H]2[C@@H]3C[C@H](C)C4=CC(=O)CC[C@]4(C)[C@H]3CC[C@@]21C
inactive: [7] | [8] | [9] | [2] | [5] | [6] | [3]
